{
  "source": "PubChem BioAssay",
  "note": "Calls of active or inactive are those of the source. How the calls were made is not given here.",
  "data": [
    {"molecular_target": "Pantothenate synthetase (Mycobacterium tuberculosis (strain ATCC 25618 / H37Rv)) (UniProt P9WIL5)", "sequence (P9WIL5 whole entry, looked up)": "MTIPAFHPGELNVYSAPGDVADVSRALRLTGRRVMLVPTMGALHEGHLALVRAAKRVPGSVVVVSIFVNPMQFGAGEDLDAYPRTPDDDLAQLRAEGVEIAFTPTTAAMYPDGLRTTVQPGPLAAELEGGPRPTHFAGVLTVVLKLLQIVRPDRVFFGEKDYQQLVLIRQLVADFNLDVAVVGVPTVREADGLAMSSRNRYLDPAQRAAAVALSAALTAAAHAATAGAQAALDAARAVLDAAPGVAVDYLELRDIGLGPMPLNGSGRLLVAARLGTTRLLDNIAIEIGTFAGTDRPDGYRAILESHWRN", "experiment": "Coupled enzyme confirmation of inhibitors against recombinant Mtb PanC (AID 375);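 further: 0% = full reaction with vehicle and 100% = no enzyme background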", "settings": "coupled enzyme assay; at 10 µM, hits give high values", "values": [
      {"smiles": "Cc1cccc(-c2nnn(CC/C(N)=N/O)n2)c1", "inhibition": "3% (inactive)"},
      {"smiles": "COc1ccc(C2(C(=O)N3CCCC3)CCOCC2)cc1OC", "inhibition": "6% (inactive)"},
      {"smiles": "CCOc1ccc2oc(-c3ccccc3)c(C(=O)N3CCN(CCO)CC3)c2c1", "inhibition": "0% (inactive)"},
      {"smiles": "N#Cc1c(NC(NC(=O)c2ccco2)C(=O)c2ccccc2)sc2c1CCCC2", "note": "(stereo not drawn)", "inhibition": "2% (inactive)"},
      {"smiles": "Nc1nc(-c2ccccc2Br)cs1", "inhibition": "3% (inactive)"},
      {"smiles": "COc1cc2c(cc1OC)C(C)N(C(=O)Cn1ncc3c1-c1ccccc1OC3)CC2", "note": "(stereo not drawn)", "inhibition": "0% (inactive)"},
      {"smiles": "CC(CN1CCN(C)CC1)OC(=O)c1ccc(Cl)cc1Cl", "note": "(stereo not drawn)", "inhibition": "0% (inactive)"},
      {"smiles": "COC(=O)C1C(=O)c2c([nH]c(C(=O)OCCOC(C)C)c2C)CC1C", "note": "(stereo not drawn)", "inhibition": "0% (inactive)"},
      {"smiles": "COc1cccc(NC(=O)Cc2nnc(SCC(=O)c3ccccc3)n2C)c1", "inhibition": "0% (inactive)"},
      {"smiles": "CC(=O)c1c(C)nn(CC(O)COc2ccc3c(c2)CCC3)c1C", "note": "(stereo not drawn)", "inhibition": "0% (inactive)"},
      {"smiles": "COc1ccc(NC(=O)CC2Sc3ncnn3C2=O)cc1", "note": "(stereo not drawn)", "inhibition": "0% (inactive)"},
      {"smiles": "CCOc1ccc(Cc2nn[nH]n2)cc1", "inhibition": "1% (inactive)"},
      {"smiles": "O=C(NCc1ccco1)c1csc(Nc2ccccc2Cl)n1", "inhibition": "0% (inactive)"},
      {"smiles": "O=C(Nc1cccc(F)c1)c1cccc(S(=O)(=O)N2CCOCC2)c1", "inhibition": "0% (inactive)"},
      {"smiles": "COc1ccc(NC(=O)Nc2ccc(N3CCCC3=O)cc2)cc1OC", "inhibition": "0% (inactive)"},
      {"smiles": "COCCCNC(=O)CCc1nc(-c2ccccc2Cl)no1", "inhibition": "0% (inactive)"},
      {"smiles": "Clc1ccc(Cc2nn3c(-c4ccncc4)nnc3s2)cc1", "inhibition": "0% (inactive)"},
      {"smiles": "CCOc1ccc(CN2CCN(c3cc(C)nc4c5c(C)cc(C)nc5nn34)CC2)cc1", "inhibition": "0% (inactive)"},
      {"smiles": "CC(C)OC(=O)CSc1nnc(-c2cccnc2)n1Cc1ccccc1", "inhibition": "3% (inactive)"},
      {"smiles": "CNC(=O)CSc1nnc(-c2cc(C)cc(C)c2)o1", "inhibition": "7% (inactive)"},
      {"smiles": "Cc1ccc(-c2nc3cc(N)ccc3o2)cc1", "inhibition": "0% (inactive)"},
      {"smiles": "Cc1onc(-c2c(Cl)cccc2Cl)c1C(=O)NCC1CCCO1", "note": "(stereo not drawn)", "inhibition": "0% (inactive)"},
      {"smiles": "CCOc1ccc(N2CC(C(=O)Nc3ccccc3OC)CC2=O)cc1", "note": "(stereo not drawn)", "inhibition": "0% (inactive)"}
    ]}
  ]
}
